A selection: hits, their analogues and other compounds. The true share with any hit is near 27%.
Pyk2 oligo antag – antagonists of human Pyk2 oligomerization; Q14289; Q293 cells, Pyk2 FERM NanoBiT luminescence; stronger effect = lower value; z-score (the deposit names both 25 µM and 10 µM); 99,000 tested, 0.83% active; AID 1347419;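 active = Z-score of -3 or lower, scaled per plate to the spread of control and sample wells; inactive = z-score above -3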;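 also: negative z-score means lost luminescence so less FERM oligomerization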
CYP2C19 inhib – blocks human cytochrome P450 2C19; P33261; CYP2C19 Supersomes, luciferin-H EGE luminescence, 30 min; inhibition, % at 5 µM; 96,000 tested, 21% active; AID 778;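 active = CYP2C19 inhibition above a set limit at 5 µM in the primary screen, cut at about 50% in these data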
CYP2C9 inh – inhibitors of human CYP2C9. 96,000 tested, 20% active. P11712. CYP2C9 Supersomes, luciferin-H conversion, luminescence. inhibition, % at 5 µM;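 active = blocking of liver enzyme CYP2C9 beyond about 50% at 5 µM, limit read from the data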
Cav32 inh – human Cav3.2 channel inhibition, primary screen; O95180; B-score at 10 µM; 100,000 tested, 4% active; Cav3.2-expressing cells, Fluo-4 calcium fluorescence FDSS; stronger effect = lower value;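 active = single-dose well whose peak fluorescence ratio is a statistical outlier from its plate by either plate-standardised score or position-corrected B-score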
CYP2C19 activ – increases human CYP2C19 enzyme activity. P33261. recombinant CYP2C19, luciferin-H EGE luminescence; stronger effect = higher value; 0 = fully inhibited enzyme, 1 = untreated enzyme. activation factor at 5 µM. 96,000 tested, under 10 active. AID 1025;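 active = activation factor of at least 2 at 5 µM in the primary screen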
CYP2C9 act – activators of human CYP2C9 | P11712 | recombinant CYP2C9, luciferin-H conversion, luminescence; stronger effect = higher value; factor 1 = untreated enzyme, 0 = blocked | activation factor at 5 µM | 96,000 tested, 1.4% active | AID 1024;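 active = activation factor of 2 or more for CYP2C9 at a 5 µM dose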
Of the large screens only hits and unclear results are named; the others gave an inactive call.

CCOC(=O)c1oc2ccccc2c1CSc1nnnn1-c1ccc(C)cc1	Cav32 inh -3.9 (no result: CYP2C19 inhib, CYP2C9 inh, CYP2C19 activ, CYP2C9 act)
CC(O)CNCc1cccc2ccccc12 (stereo not drawn)	none (no result: CYP2C19 inhib, CYP2C9 inh, CYP2C19 activ, CYP2C9 act)
O=C(Cc1c[nH]c2ccccc12)OCC(=O)c1ccccc1	CYP2C9 act 2.2
Cc1cc(C)cc(CC(Cc2nc3ccccc3[nH]2)c2nc3ccccc3[nH]2)c1 (stereo not drawn)	CYP2C19 inhib 97, CYP2C9 inh 77, Cav32 inh -6.7
c1ccc(N2CCN(c3cnc4ccccc4n3)CC2)cc1	CYP2C19 inhib 51
Nc1nc(Nc2ccc(Cl)cc2Cl)nc(C(F)(F)F)n1	none (no result: Cav32 inh)
Cc1nnc(NC(=O)C2(c3ccccc3)CCOCC2)s1	CYP2C19 inhib 50
CCOC(=O)CSC1=NC(=O)CS1	none
CCn1cnc2cc(NCc3ccc(C)cc3)ccc21	CYP2C19 inhib 75
O=C(C1CCN(S(=O)(=O)N2CCCC2)CC1)N1CCCCC1	none
COc1ccc(NC(=O)CSc2ncnc3c2cnn3CCc2ccccc2)cc1	none (no result: CYP2C19 inhib, CYP2C9 inh, CYP2C19 activ, CYP2C9 act)
Cc1ccc(/C=N/N2CCN(Cc3cccc4ccccc34)CC2)o1	none
O=C(NCc1ccc2c(c1)OCO2)c1ccc2c(c1)S(=O)(=O)c1ccccc1C2=O	none (no result: Pyk2 oligo antag, CYP2C19 inhib, CYP2C9 inh, CYP2C19 activ, CYP2C9 act)
Cc1ccccc1CSc1nnc(C)n1N	none
Cc1cc(C)n(-c2cc(-n3nc(C)cc3C)ncn2)n1	none
CS(=O)(=O)N1c2ccccc2[C@@]2(Br)C[C@H]3C(=O)N[C@@H](Cc4ccccc4)C(=O)N3[C@@H]12	none (no result: Pyk2 oligo antag, CYP2C19 inhib, CYP2C9 inh, CYP2C19 activ, CYP2C9 act)
CC1(C)NC(=O)N(CN2C(=O)NC(C)(C)C2=O)C1=O	none
CC1CCCN(C(=O)C2CCN(S(=O)(=O)c3cccc4cccnc34)CC2)C1 (stereo not drawn)	CYP2C9 act 3.3 (no result: Pyk2 oligo antag)
CC(=O)Nc1ccc(S(=O)(=O)N2CCCN(S(=O)(=O)c3ccc(NC(C)=O)cc3)CC2)cc1	CYP2C9 inh 61.2 (no result: Cav32 inh)
CCC(CC)C(=O)Nc1cccc(C(=O)c2ccccc2)c1	CYP2C19 inhib 70, CYP2C9 inh 55
CCCCNC(=O)c1ccc(N2CCOCC2)c(NS(=O)(=O)c2ccc(OC)cc2)c1	none
CCOC(=O)CC1=C(C(=O)OCC)C(c2cc(OC)c(OC)cc2OC)C(C#N)=C(N)O1 (stereo not drawn)	none
COc1ccc(OC)c(NC(=O)CSC2=NCCS2)c1	none
O=C(Nc1ccc2c(c1)OCO2)c1ccc(Cl)s1	CYP2C19 inhib 81, CYP2C9 inh 62
O=C1c2ccccc2CC1(Cc1ccccc1)Cc1ccccc1	none (no result: CYP2C19 inhib, CYP2C9 inh, CYP2C19 activ, CYP2C9 act)
O=C(NCCCN=C1NS(=O)(=O)c2ccccc21)c1ccc(S(=O)(=O)N2CCCCC2)cc1	CYP2C9 inh 53.5 (no result: Cav32 inh)
COC(=O)[C@@]1(Cc2ccc(F)cc2)[C@H]2c3cc(C(=O)N(C)C)n(Cc4ccccn4)c3C[C@H]2CN1C(=O)c1ccccc1	none (no result: Pyk2 oligo antag, CYP2C19 inhib, CYP2C9 inh, CYP2C19 activ, CYP2C9 act)
Cc1c(Br)cc(C(=O)N2CCN(CCO)CC2)c(C)c1C	none
CCN(Cc1ccncc1)C(=O)C1CCN(S(=O)(=O)c2cccs2)CC1	CYP2C19 inhib 80, CYP2C9 inh 99
CCCC(=O)C1=C(c2ccccc2)C(C#N)(C#N)C(C#N)=C1N	CYP2C9 inh 73.0
COc1ccc(C2CNC(=O)C2)cc1OC1CCCC1 (stereo not drawn)	none (no result: Pyk2 oligo antag, CYP2C19 inhib, CYP2C9 inh, CYP2C19 activ, CYP2C9 act)
Cc1cc(C2C(C#N)=C(N)SC(N)=C2C#N)c(C)s1	CYP2C19 inhib 92.1 (no result: Cav32 inh)
Nn1c(SCC(=O)NCc2ccc3c(c2)OCO3)nnc1C1CC1	none
CN(C)C(=O)Oc1cccc([N+](C)(C)C)c1	none (no result: Pyk2 oligo antag, CYP2C19 inhib, CYP2C9 inh, CYP2C19 activ, CYP2C9 act)
CC(CN1CCN(c2ccccc2)CC1)c1ccccc1 (stereo not drawn)	none
COc1ccc(Cl)cc1NC(=O)Nc1cccc([N+](=O)[O-])c1C	none
Brc1ccc(NCc2nnc3n2CCCCC3)cc1	CYP2C19 inhib 64
O=C(/C=C/c1ccccc1)NC(=S)Nc1ccc(N2CCOCC2)cc1	none
O=C1CC(N2CCC(c3nc4ccccc4o3)CC2)C(=O)N1Cc1cccs1 (stereo not drawn)	none
CSc1ccc(CNc2ccccc2)cc1	CYP2C19 inhib 92.4 (no result: Pyk2 oligo antag)
Cc1cccc(NC(=O)c2cc(S(=O)(=O)c3ccccc3)ccc2Cl)c1	CYP2C19 inhib 80, CYP2C9 inh 94, Cav32 inh -5.6
Cc1ccc2cc(C#N)c(SCC(=O)NCc3ccco3)nc2c1	CYP2C9 inh 75
C=C1CCN([C@@H](CC(C)C)C(=O)NCCC(C)C)S(=O)(=O)c2ccccc21	none (no result: Pyk2 oligo antag, CYP2C19 inhib, CYP2C9 inh, CYP2C19 activ, CYP2C9 act)
CC(Sc1nncn1C)C(=O)Nc1nnc(-c2ccccc2)s1 (stereo not drawn)	CYP2C9 inh 51.2 (no result: Pyk2 oligo antag)
CCCCOC(=O)n1c(SCC(=O)N(CC)CC)nc2ccccc21	CYP2C9 inh 86.0

Compound activity (PubChem BioAssay)
